Compound activity (PubChem)
Only some compounds are listed: those with a hit (about 1.5% of all), similar ones and a draw of the others.
BCLXL inh: blocks human Bcl-xL binding to Bim BH3 peptide; Q07817; GST-Bcl-xL / FITC-Bim BH3 peptide fluorescence polarization; inhibition, % at 10.9 µM; 320,000 compounds, 0.7% hits; AID 2129;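 active means inhibition above the mean of all tested compounds plus 3 SD, cutoff set per campaign, cut at about 30% in these data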;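 further: 0% = DMSO wells and 100% = unlabeled Bim-BH3 peptide competitor; inhibitors lower millipolarization by displacing the labeled peptide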
Target sequence (Q07817 whole entry, looked up): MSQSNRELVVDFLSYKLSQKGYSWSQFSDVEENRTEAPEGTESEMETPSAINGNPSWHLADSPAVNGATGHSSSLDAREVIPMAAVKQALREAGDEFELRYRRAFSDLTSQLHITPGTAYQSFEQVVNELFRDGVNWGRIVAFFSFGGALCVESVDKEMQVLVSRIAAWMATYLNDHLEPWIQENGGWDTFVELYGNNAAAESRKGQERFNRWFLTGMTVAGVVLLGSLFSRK
IDE inh: inhibits human insulin-degrading enzyme in HEK cells. inhibition, % at 5.59 µM. FAbetaB cleavage, fluorescence polarization. 320,000 compounds, 0.41% hits;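 active means percent inhibition above the average of all tested compounds plus 3 SD, set per screening campaign, cut at about 16% in these data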;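 further: IDE supplied by intact live HEK cells; FP after avidin binding of uncleaved biotin substrate so inhibition keeps polarization high; 0% = DMSO wells and 100% = 60 µM reference IDE inhibitor Ii1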
MEX-5 binding: C. elegans MEX-5 TCR-2 RNA binding activity | Q9XUB2 | MEX-5/FITC-TCR2 RNA binding, fluorescence polarization; stronger effect = lower value | activity score (negative = inhibition of binding), % at 10 µM | 300,000 compounds, 0.38% hits | AID 1832;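 active means inhibition past about -25% in most replicates, and total fluorescence under double the plate's negative control median, limit read from the data; inconclusive means replicates evenly split on the limit, or fluorescence at least double controls; inactive means too little inhibition in most replicates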;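 further: 0% = DMSO and -100% = 5 µM competing unlabeled TCR2 RNA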
IDE act: activators of human insulin-degrading enzyme in cells | HEK cells, FAbeta-B cleavage, fluorescence polarization; 0% vehicle, 100% cell-free pure enzyme wells | activation, % at 5.96 µM | 340,000 compounds, 0.073% hits;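 active means activation above the mean of all tested compounds plus 3 SD, set per screening campaign, cut at about 17% in these data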
GLD-1 RNA inh: GLD-1-TGE RNA interaction inhibition (C. elegans); inhibition, % at 5.96 µM; Q17339; AID 2280; purified GLD-1 + fluorescein TGE RNA, fluorescence polarization; 320,000 compounds, 0.44% hits;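 active means percent inhibition above a per-plate cutoff, the plate mean of test compounds plus 3 SD, cut at about 30% in these data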;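 further: 0% = DMSO wells with GLD-1 and probe and 100% = wells lacking GLD-1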
MCL1 BIM primary: MCL1-BIM-BH3 interaction inhibition (human) | Q07820 | GST-MCL1 / FITC-Bim-BH3 fluorescence polarization | inhibition, % at 10.9 µM | 320,000 compounds, 0.68% hits;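 active means inhibition above the mean inhibition of all tested compounds plus 3 SD, set per campaign, cut at about 40% in these data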;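 further: 0% = DMSO wells and 100% = unlabeled Bim-BH3 peptide control; higher means more loss of mP so more displacement of Bim peptide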
Target sequence (Q07820 whole entry, looked up): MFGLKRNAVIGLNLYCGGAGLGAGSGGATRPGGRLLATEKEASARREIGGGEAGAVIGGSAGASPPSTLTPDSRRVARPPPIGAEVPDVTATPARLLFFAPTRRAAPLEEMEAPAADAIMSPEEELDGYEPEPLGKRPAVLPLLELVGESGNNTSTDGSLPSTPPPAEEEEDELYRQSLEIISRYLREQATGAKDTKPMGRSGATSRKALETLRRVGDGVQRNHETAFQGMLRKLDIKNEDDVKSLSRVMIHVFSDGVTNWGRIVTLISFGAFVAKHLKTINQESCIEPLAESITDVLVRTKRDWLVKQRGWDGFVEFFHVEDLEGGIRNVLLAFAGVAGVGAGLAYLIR
Bcl-xL conf: counter-screen for MCL1 inhibitors: confirmation of human Bcl-xL inhibitors | shares compounds with MCL1 BIM primary | GST-Bcl-xL / FITC-Bim BH3 peptide FP binding | inhibition, % at 10.9 µM | 1,700 compounds, 54% hits;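 active means inhibition above a cutoff equal to the mean inhibition of all tested compounds plus 3 SD, cut at about 30% in these data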;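 further: 0% = DMSO wells and 100% = unlabeled Bim BH3 control peptide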
MCL1 BIM confirm: confirmation of human MCL1 and BIM-BH3 interaction inhibitors; shares compounds with MCL1 BIM primary; GST-MCL1 / FITC-Bim-BH3 fluorescence polarization; inhibition, % at 10.9 µM; 1,700 compounds, 61% hits; AID 2168;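 active means inhibition above the average of all tested compounds plus 3 SD, cut at about 40% in these data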;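 further: 0% = DMSO wells and 100% = unlabeled Bim-BH3 control peptide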
Starred values were filed as active, the others as inactive; ? = inconclusive; . = no result given; + = active, no number; ! = not confirmed by another sample.

SMILES	BCLXL inh	IDE inh	MEX-5 binding	IDE act	GLD-1 RNA inh	MCL1 BIM primary	Bcl-xL conf	MCL1 BIM confirm
COc1cccc(NP2(=O)OCC(C)([N+](=O)[O-])CO2)c1 (stereo not given)	.	.	.	1	.	.	.	.
CCn1cc(C(=O)c2ccccc2)c2ccccc21	6	-2	0	3	8	9	.	.
CC12C=CC(=O)C=C1CC(O)C1C2CCC2(C)C1CCC2(C)O (stereo not given)	.	.	.	-2	.	.	.	.
COC(=O)Cn1cc(/C=C2\C(=O)NC(=O)N(c3ccc(OC)cc3)C2=O)c2ccccc21	-4	-3	-54*	-3	-14	0	.	.
CN1C(=O)NC(=O)C2(CCCC2)C1=O	.	.	.	1	.	.	.	.
O=C1NC(=O)N(Cc2ccco2)C(=O)/C1=C/c1ccc(-c2cccc([N+](=O)[O-])c2)o1	17	4	-2	-1	-4	43*	24	62*
CC1C2Cc3ccc(O)cc3[C@]1(C)CCN2CCc1ccccc1 (stereo not given in full)	.	6	.	1	-3	.	.	.
O=P1(c2ccccc2)Nc2ccccc2N1c1ccccc1 (stereo not given)	.	.	.	5	.	.	.	.
O=C1NC(=S)N(c2ccccc2)C(=O)/C1=C/c1ccco1	47*	14	-93*	2	25	53*	18	24
COc1ccc(CCNCC2CCCO2)cc1 (stereo not given)	4	2	-4	3	10	6	.	.
COC(=O)C1=C(c2c(C)noc2C)C[C@@H]2CC[C@H]1N2C(=O)NCc1ccco1	9	0	.	1	0	7	.	.
O=c1[nH]c2ccccc2n1CCCN1CCC(n2c(=O)[nH]c3cc(Cl)ccc32)CC1	37*	5	1	3	29	54*	10	6
CCN(CC)c1ccc(C=C2C(=O)N(C)C(=S)N(C)C2=O)o1	-59	12	5	-15	-86	-121	.	.
CC1=NCCc2c1[nH]c1cc(O)ccc21	+	-28	.	66*	+	+	+	+
O=c1[nH]c(O)c(/C=C2\C=Nc3ccc(OCc4ccccc4)cc32)c(=O)[nH]1	167*	-3	?	9	46*	188*	126*	153*
O=C1NC(=O)C2(CCN(c3ccccc3)CC2)C(=O)N1	.	.	.	5	.	.	.	.
CCOc1cccc(OCC)c2c(C)[n+](CC3CCCO3)c(C)c1-2 (stereo not given)	53*	0	-2	2	32*	62*	17	17
c1cc2c(cc1NC1=NCCO1)CCCC2	.	.	.	6	.	.	.	.
O=C(O)C1C2c3ccccc3C(O)C1(C(=O)O)c1ccccc12 (stereo not given)	.	.	.	1	.	.	.	.
CN1CCC2(CC1)C(C#N)=C(N)NC(S)=C2C#N	42*	3	-43*!	-1	-78	118*!	90*	104*
Nc1c2c(nc3ccccc13)CCN(Cc1ccccc1)C2	167*	-3	-3	7	97*	+	72*	101*
O=C(O)Cn1cc(/C=C2\C(=O)NC(=O)N(c3ccc(F)cc3)C2=O)c2ccccc21	.	.	-42*	.	.	.	.	.
COC(=O)C1=C(c2cccc(C#N)c2)C[C@@H]2CC[C@H]1N2C(=O)N1CCCCC1	6	3	.	-4	-5	3	.	.
CCCc1nnc(NC(=O)CCC(=O)N2CCC3(CC2)OCCO3)s1	54*	5	2	2	23	44*	.	.
O=C(O)C1CN2CCC1CC2 (stereo not given)	33*	-4	0	4	0	11	.	.
SMILES	BCLXL inh	IDE inh	MEX-5 binding	IDE act	GLD-1 RNA inh	MCL1 BIM primary	Bcl-xL conf	MCL1 BIM confirm
O=C1C(Cl)=CC(=Nc2ccc(O)cc2)C=C1Cl	29	-5	.	3	1	44*	40*	60*
CN1C(=O)NC(=O)C(N=Nc2ccc(Cl)cc2)C1=O (stereo not given)	.	.	.	5	.	.	.	.
CCOC(=O)[C@@]1(C#N)C(c2ccc(Cl)c(Cl)c2)[C@H](C(N)=O)N2C=C(C(C)=O)C=C[C@H]21 (stereo not given in full)	11	6	-56*	3	5	0	.	.
COCCCNC(=O)Cn1cc(/C=C2\C(=O)NC(=O)N(c3ccccc3F)C2=O)c2ccccc21	2	-4	?	-3	-22	100*	117*	133*
CC(=O)c1ccc2c(c1)C1C(Cl)C(Sc3ccccc3[N+](=O)[O-])CC1C(C(=O)O)N2 (stereo not given)	28	7	.	-4	8	64*	19	38
C=CCN1CC[C@]23c4c5ccc(O)c4O[C@H]2C(=O)CC[C@@]3(O)[C@H]1C5	5	4	-3	4	3	5	.	.
COc1ccc(CC2NCC(O)C2OC(C)=O)cc1 (stereo not given)	.	.	.	-5	.	.	.	.
CCCC1(CCO)C(=O)NC(=S)NC1=O	.	.	.	0	.	.	.	.
O=C1NC(=O)N(Cc2ccc(F)cc2)C(=O)/C1=C\c1ccc([N+](=O)[O-])s1	22	12	-11	-21	-8	40*	17	44*
O=c1[nH]c(=S)n(-c2ccc(Cl)cc2)c(O)c1C=Nc1ccc(N2CCOCC2)cc1	166*	5	-41*	5	-21	+	185*	+
CC12CCC(=O)C=C1CC(N1CC1)C1C2CCC2(C)C(O)CCC12 (stereo not given)	.	.	.	8	.	.	.	.
Cc1ccc(/C=C2\C(=O)NC(=S)N(c3ccccc3F)C2=O)s1	11	9	.	-6	1	26	.	.
O=C1NC(=S)NC(=O)C1=Cc1ccc2c(c1)CCN2CCCCl	29	1	-1	.	4	74*	-11	-15
CCOC(=O)[C@@]1(C#N)[C@@H]2C=CC(C(N)=O)=CN2[C@@H](C(N)=O)[C@@H]1c1cccc(Cl)c1	38*	2	-10	9	21	27	.	.
COc1ccc(N2C(=O)NC(=O)/C(=C\c3ccc([N+](=O)[O-])s3)C2=O)cc1	21	10	-24	-8	-4	41*	44*	55*
CC1=C[C@@H]2c3cccc4[nH]cc(c34)C[C@H]2N(C)C1	169*	4	-58*	-1	118*	+	141*	163*
